# Values joined by “and” are separate entries in the source; they are usually repeats but may differ in a detail not shown here. Equal entries are not always repeated. Out of some 300,000 compounds screened, about 37,000 (12%) were called active. What follows is part of a selection rich in actives, with near analogues and random picks from the rest. Values without a mark were called inactive. Rule as the data show it: active = max response mostly above about 13% (no sharp cut-off); inactive = mostly below about 14%.
# Assay: Cycloheximide Counterscreen for Small Molecule Inhibitors of Shiga Toxin; also: read at 38.3 µM for the half of the compounds with a filed dose; 0% is about no effect
# Conditions: cell reporter, cycloheximide protein synthesis inhibition counterscreen; active compounds read high
row,SMILES,max response
1,CN(C)CCCN=Cc1c(O)n(Cc2ccco2)c(=O)[nH]c1=O,8%
2,Cc1ccc(Nc2nc(N)nc(CSc3nnc(C)s3)n2)cc1,34.9% (active)
3,Cc1cc(NC(=O)CSc2nnc(-c3ccc(Cl)s3)o2)no1,5.82%
4,COc1cc(NC(=O)CN(C)S(=O)(=O)c2ccc3nc(C)sc3c2)cc(OC)c1,-1.04%
5,CCN(C(=O)CSc1nnc(-c2ccncc2)o1)c1ccccc1,-2.4%
6,CCCCN1C(=O)/C(=C(/C#N)C(N)=O)c2ccccc21,-9.26%
7,COCCOC(=O)c1sc(=S)n(CCOC)c1N,-1.77%
8,Cc1nc(-c2ccc(Cl)cc2)sc1C1(C)CC(c2ccccc2F)=NO1 (stereo unspecified),20.7% (active)
9,CC(C)CNC(=O)COC(=O)/C=C/c1ccco1,-2.86%
10,Cc1ccc(NC(=O)c2c(NC(=O)CCC(=O)O)sc3c2CCCCC3)cc1,39.3% (active)
11,CC(=O)c1ccc(N2CCN(C(=O)C3CCN(S(=O)(=O)c4ccc5c(c4)CC(C)N5C(=O)C4CC4)CC3)CC2)cc1 (stereo unspecified),-0.93%
12,CC(=O)Oc1cccc(C(=O)Nc2ccccc2NC(=O)c2cccc(OC(C)=O)c2)c1,4.65%
13,Cc1ccc(C(=O)N2CCCC2)c(F)c1F,-2.63%
14,CC1(C)Cc2ccccc2/C(=C/C(=O)c2ccccc2)N1,4.21%
15,O=C(CSc1nc2ncccc2[nH]1)Nc1ccc2c(c1)OCCO2,25.8% (active)
16,CC1CCC(C(C)C)C(=O)/C1=C\c1ccc(NC(=O)CCC(=O)O)cc1 (stereo unspecified),-5.07%
17,O=C(Nc1ccc([N+](=O)[O-])cc1)C1(c2ccccc2)CCOCC1,-3.32%
18,COc1ccc(-c2noc(CCCC(=O)NC3CCCC3)n2)cc1OC,3.35%
19,COc1ccc(/C=N/NC(=O)c2ccc3c(c2)OCCO3)c(OC)c1,56% (active)
20,COc1ccc(NC(=O)c2cccc(NC(=O)c3ccco3)c2)c(OC)c1,-3.4%
21,CC(C(=O)N1CCN(c2ccccc2F)CC1)c1ccc([N+](=O)[O-])cc1 (stereo unspecified),-0.676%

row,SMILES,max response
1,O=C(Nc1cccnc1)c1ccc(Cl)c([N+](=O)[O-])c1,11.1%
2,CCc1ccc(C(=O)CSc2nnc(C)c(=O)[nH]2)cc1,1.57%
3,COc1ccc(/C(N)=N/OC(=O)Oc2ccccc2)cc1,-4.11%
4,CCc1ccc(OCC(=O)NCC(c2ccc(Cl)cc2)N2CCCCC2)cc1 (stereo unspecified),-2.84%
5,CO/N=C(/CS(=O)(=O)c1ccc(Br)cc1)c1ccc(OC)cc1,0.74%
6,CCc1c(C)nc2cc(-c3cccs3)[nH]n2c1=O,29.6% (active)
7,Cc1ccc(CN2CCC(N3CCC(C(=O)NCC4CCCO4)CC3)CC2)o1 (stereo unspecified),4.92%
8,COC(=O)Cn1cnc2scc(-c3ccc(C)c(C)c3)c2c1=O,-2.51%
9,COc1cc(SC)ccc1C(=O)NCCOc1ccccc1Cl,57.7% (active)
10,O=C(Oc1ccc2c(c1)CCC2)N1CCOCC1,53.5% (active)
11,Cc1ccc(OCC(=O)Nc2ccc(NC(=O)c3cccs3)cc2)c(C)c1,-4.62%
12,COc1ccc(C(=O)N/N=C(\C)CC(=O)Nc2ccc(Cl)cn2)cc1,28.3% (active)
13,COC(=O)C(C)n1cnc2c(nnn2-c2ccc(F)cc2)c1=O (stereo unspecified),-2.37%
14,O=C(N/N=C/c1ccccn1)c1cccc(NC(=O)c2ccc(Cl)cc2)c1,13%
15,CCOc1ccc(C(=O)NCCCN2CCCC2=O)cc1,16.9% (active)
16,Cc1ccc2c(c1)c1ncn(CCC3=CCCCC3)c(=O)c1n2C,-3.65%
17,O=C(/C=C/c1ccc([N+](=O)[O-])o1)NNC(=O)c1ccc(F)cc1,71.2% (active)
18,O=C(N/N=C/c1ccco1)c1csc2c1CCCC2,54.4% (active)
19,COc1ccc(C(=O)NC2CCN(C(=O)Nc3ccc(F)cc3)CC2)cc1,-4.59%
20,Cn1c(=O)[nH]c(=O)c2c1[nH]c(=S)n2Cc1ccccc1,-6.84%
21,Cc1noc(C)c1C(=O)NCCc1ccc(S(N)(=O)=O)cc1,-1.04%

row,SMILES,max response
1,O=C(c1cccc(Br)c1)N1CCN(C2=NS(=O)(=O)c3ccccc32)CC1,-3.24%
2,CCCCCCCCCCCCC(NC(C)=O)(C(=O)OCC)C(=O)OCC,-2.57%
3,CCn1c(CSCc2c(Cl)cccc2Cl)n[nH]c1=S,7.21%
4,COC(=O)c1ccc(NC(=O)Nc2ccc(C)cc2)cc1,25.1% (active)
5,COc1ccc(CCNC(=O)CS(=O)(=O)Cc2nc(-c3ccc(C)cc3)oc2C)cc1OC,-4.16%
6,O=C1c2ccccc2C(=O)N1CCC(O)C[N+](=O)[O-] (stereo unspecified),-2.75%
7,O=S(=O)(c1cccc(Cn2nnc(-c3ccc(F)cc3)n2)c1)N1CCOCC1,-2.1%
8,Cn1c(SCc2ccc(F)cc2)nnc1-c1ccncc1,10.5%
9,COc1ccc(-n2ncc3c(N4CCCc5ccccc54)ncnc32)cc1,44.9% (active)
10,CCOC(=O)C1CCN(C(=O)CN2C(=O)c3cccnc3Oc3ccc(C)cc32)CC1,-3.81%
11,C=CC(COCc1ccccc1)N(Cc1ccccc1)S(=O)(=O)c1ccccc1Br (stereo unspecified),-2.35% and 5.45%
12,O=C(Nc1ccc(N2CCCC2=O)cc1)c1cncc(Br)c1,1.75%
13,COc1ccc(-n2ncc3c2CC(C)(C)CC3NC(=O)CCc2c(C)noc2C)cc1 (stereo unspecified),1.45%
14,COc1cc(OC)cc(C(=O)Nc2ccc(S(=O)(=O)Nc3cc(C)on3)cc2)c1,-4.87%
15,CCn1nc(C)c(CNC(=O)C2CCC(=O)N(Cc3cccc(F)c3)C2)c1C (stereo unspecified),-0.425%
16,COc1ccc(CCNc2nc(-c3cccc(NC(C)=O)c3)cs2)cc1OC,10.5%
17,Cc1ccc(OCC(=O)Nc2ccc(N3CCN(C(=O)c4ccco4)CC3)cc2)c(C)c1,-1.02%
18,O=C(O)CCC(=O)Nc1ccc(OCC2CCCO2)cc1 (stereo unspecified),-3.29%
19,O=C(CCn1c(=S)[nH]c2cc3c(cc2c1=O)OCO3)NCc1ccc(Cl)cc1,12.5%
